Source: PubChem (National Center for Advancing Translational Sciences (NCATS))
The list is not random: actives were taken first. Their share in the collection is about 0.32%.
Menin MLL FP FL: inhibitors of human menin-MLL interaction, wild-type MLL peptide; Fluorescence polarization, fluorescein-MLL peptide displacement from menin; FP activity change, % at 61.4 µM; 290,000 tested, under 10 active; AID 1766; active means well fitted curve in the direction sought with a large enough effect in the polarisation, not every such curve was filed as active; inconclusive means small, poorly fitted or top-dose-only effect, or effect the other way, or a change in a side signal; inactive means no such curve, though single readings can be large or run the other way; the % refers to the polarisation; further: % of control where 0% means no effect
TRPV1 agonist: activates the human vanilloid receptor TRPV1. Q8NER1. TRPV1-expressing cells, Fluo-8 calcium influx, agonist mode. activation, % at 8.33 µM. actives 0.19% (n = 320,000). AID 540275; in the data active means activation above about 80%; inconclusive means between about 30% and that limit; further: 0% is about no effect
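Fluo-8 calcium influx in TRPV1-expressing cells, kinetic read (ex 480/em 520 nm). Compound added and read 3 min for agonist activity, followed by capsaicin at EC20 final and 2 min further read for enhancement.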
MLL CXXC-DNA inh: MLL CXXC-DNA interaction inhibition; MLL-CXXC / FITC-HOXA9 DNA fluorescence polarization; Q03164; Potency, µM (highest dose often 115 µM), inactives show at the highest dose activity change, negative = inhibition, hits mostly inhibitors; AID 2662; actives 0.037% (n = 290,000); active means well fitted inhibition curve with a large enough effect in the polarisation, with a control signal flat, not every such curve was filed as active; inconclusive means small, poorly fitted or top-dose-only effect, or effect the other way, or a change in a side signal; inactive means no such curve, though single readings can be large or run the other way; the % refers to the polarisation; further: potency means the concentration at half of the fitted maximal effect
Target sequence (Q03164 whole entry, looked up): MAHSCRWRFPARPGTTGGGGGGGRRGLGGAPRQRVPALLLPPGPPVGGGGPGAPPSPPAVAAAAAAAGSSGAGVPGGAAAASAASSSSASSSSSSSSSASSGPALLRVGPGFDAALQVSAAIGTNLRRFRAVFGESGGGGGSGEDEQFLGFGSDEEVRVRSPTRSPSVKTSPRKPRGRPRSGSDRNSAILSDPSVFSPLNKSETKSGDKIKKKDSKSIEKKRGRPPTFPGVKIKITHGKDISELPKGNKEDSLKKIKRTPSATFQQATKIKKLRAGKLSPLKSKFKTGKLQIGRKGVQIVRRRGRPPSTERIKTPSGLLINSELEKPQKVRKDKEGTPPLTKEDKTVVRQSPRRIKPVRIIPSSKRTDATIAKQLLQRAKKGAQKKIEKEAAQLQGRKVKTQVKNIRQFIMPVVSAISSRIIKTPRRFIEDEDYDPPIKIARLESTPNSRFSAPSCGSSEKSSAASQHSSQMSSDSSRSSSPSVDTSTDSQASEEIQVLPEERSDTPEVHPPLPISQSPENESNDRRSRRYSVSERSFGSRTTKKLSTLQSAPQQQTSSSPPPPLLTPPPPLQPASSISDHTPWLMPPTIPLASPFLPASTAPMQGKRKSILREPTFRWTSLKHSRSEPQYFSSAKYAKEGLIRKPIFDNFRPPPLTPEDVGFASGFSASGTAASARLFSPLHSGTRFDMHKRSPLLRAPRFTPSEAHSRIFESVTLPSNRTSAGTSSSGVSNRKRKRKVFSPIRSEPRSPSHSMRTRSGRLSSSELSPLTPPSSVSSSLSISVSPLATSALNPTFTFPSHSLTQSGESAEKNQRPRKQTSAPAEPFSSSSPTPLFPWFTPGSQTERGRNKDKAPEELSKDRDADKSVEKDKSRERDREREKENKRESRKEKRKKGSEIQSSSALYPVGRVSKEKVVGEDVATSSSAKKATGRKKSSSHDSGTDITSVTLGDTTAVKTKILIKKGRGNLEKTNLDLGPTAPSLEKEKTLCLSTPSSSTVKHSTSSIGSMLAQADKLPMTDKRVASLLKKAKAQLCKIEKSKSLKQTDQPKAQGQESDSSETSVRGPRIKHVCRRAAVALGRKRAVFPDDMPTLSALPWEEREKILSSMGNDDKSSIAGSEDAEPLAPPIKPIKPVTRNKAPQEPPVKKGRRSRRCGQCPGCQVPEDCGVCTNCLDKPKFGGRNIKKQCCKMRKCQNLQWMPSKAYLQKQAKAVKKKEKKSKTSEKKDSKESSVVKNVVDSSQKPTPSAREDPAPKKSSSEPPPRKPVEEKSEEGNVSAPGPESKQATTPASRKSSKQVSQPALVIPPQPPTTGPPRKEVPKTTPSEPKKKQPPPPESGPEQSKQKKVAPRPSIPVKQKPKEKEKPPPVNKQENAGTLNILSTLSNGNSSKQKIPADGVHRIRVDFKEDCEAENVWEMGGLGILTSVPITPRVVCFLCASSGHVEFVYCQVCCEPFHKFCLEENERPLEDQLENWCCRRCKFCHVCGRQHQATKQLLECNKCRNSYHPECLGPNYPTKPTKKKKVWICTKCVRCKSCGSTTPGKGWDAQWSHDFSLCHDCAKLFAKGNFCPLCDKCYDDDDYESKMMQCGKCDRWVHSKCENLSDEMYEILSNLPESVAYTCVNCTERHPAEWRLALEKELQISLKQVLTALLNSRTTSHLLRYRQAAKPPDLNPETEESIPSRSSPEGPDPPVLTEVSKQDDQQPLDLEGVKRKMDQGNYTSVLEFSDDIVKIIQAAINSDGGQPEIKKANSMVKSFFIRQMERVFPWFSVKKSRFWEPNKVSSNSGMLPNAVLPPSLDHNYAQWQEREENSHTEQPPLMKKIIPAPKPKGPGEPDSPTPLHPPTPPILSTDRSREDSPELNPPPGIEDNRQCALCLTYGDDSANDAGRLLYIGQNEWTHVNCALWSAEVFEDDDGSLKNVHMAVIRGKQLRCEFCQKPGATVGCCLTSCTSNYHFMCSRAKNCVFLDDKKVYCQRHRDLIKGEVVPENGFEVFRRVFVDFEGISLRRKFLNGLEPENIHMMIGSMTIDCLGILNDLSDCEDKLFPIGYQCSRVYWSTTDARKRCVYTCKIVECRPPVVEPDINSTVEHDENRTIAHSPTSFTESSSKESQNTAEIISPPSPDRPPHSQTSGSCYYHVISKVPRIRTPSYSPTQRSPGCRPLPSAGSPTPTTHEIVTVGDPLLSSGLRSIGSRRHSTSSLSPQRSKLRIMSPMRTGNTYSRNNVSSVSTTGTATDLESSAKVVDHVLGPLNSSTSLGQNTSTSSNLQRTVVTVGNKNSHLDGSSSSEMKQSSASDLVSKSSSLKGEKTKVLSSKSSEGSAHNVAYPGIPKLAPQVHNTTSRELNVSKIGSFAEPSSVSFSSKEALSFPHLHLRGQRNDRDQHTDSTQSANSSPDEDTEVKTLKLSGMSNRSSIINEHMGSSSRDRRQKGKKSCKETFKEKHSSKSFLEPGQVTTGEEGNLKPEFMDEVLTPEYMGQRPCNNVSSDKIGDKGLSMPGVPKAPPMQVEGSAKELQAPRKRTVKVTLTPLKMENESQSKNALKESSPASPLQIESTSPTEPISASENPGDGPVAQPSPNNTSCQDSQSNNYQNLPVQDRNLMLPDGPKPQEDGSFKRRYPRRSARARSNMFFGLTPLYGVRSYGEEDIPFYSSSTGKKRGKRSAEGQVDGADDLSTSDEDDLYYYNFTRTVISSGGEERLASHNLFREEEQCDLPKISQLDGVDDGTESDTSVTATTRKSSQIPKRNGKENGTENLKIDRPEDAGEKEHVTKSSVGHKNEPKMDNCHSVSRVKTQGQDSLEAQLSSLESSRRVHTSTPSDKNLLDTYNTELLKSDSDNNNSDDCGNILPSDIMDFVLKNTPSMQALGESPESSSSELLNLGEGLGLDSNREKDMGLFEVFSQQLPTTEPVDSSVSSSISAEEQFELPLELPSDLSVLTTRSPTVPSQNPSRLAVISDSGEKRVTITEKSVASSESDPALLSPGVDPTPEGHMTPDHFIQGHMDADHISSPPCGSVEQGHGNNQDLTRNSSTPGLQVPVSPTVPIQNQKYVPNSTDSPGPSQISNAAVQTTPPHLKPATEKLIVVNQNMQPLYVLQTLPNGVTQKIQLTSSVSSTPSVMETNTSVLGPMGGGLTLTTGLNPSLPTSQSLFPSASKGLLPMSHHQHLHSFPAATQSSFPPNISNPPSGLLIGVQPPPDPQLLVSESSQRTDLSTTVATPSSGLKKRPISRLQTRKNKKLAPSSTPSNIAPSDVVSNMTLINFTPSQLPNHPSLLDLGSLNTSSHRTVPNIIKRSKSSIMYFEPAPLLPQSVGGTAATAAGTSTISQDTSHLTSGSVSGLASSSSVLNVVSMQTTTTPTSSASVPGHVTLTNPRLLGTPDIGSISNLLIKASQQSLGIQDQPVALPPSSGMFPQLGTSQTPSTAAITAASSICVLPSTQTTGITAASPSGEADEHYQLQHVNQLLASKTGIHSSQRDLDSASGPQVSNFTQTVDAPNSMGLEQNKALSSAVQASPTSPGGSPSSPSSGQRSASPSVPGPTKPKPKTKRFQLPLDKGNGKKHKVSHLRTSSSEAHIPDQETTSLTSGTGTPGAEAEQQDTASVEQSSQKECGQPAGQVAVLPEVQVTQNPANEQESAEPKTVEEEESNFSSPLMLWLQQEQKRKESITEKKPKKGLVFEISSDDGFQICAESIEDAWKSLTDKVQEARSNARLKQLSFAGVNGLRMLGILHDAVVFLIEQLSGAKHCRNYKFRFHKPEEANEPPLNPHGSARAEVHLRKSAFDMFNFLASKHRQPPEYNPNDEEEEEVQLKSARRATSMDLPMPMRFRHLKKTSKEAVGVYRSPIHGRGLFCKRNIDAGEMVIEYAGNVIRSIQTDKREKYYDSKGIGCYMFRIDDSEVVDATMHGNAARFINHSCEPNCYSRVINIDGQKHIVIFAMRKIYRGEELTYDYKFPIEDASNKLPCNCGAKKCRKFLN
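Purified MLL-CXXC (added from a 7 uM solution) was preincubated 5 min at ambient with pinned compounds in 50 mM Tris-HCl pH 7.5, 50 mM NaCl, 1 mM DTT, 0.05% BSA. Fluorescein-labeled HOX-A9 DNA (50 nM solution) followed, 30 min, then polarization read.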
TRPV1 potentiator: enhances activation of the human vanilloid receptor TRPV1. Q8NER1. TRPV1-expressing cells, Fluo-8 calcium influx, capsaicin EC20 potentiation. potentiation, % at 8.33 µM. actives 0.02% (n = 320,000). AID 540277; in the data active means potentiation above about 80%; inconclusive means between about 30% and that limit; further: 0% is about no effect
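Fluo-8 calcium influx in TRPV1-expressing cells, kinetic read (ex 480/em 520 nm). Compound added and read 3 min for agonist activity, followed by capsaicin at EC20 final and 2 min further read for enhancement.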
Menin-MLL TR inh: menin-MLL binding inhibition, Texas Red mutant peptide; O00255; Menin + Texas Red MLL mutant peptide, fluorescence polarization; Potency, µM (highest dose often 61.6 µM), for inactives: at the highest dose FP activity change, negative = inhibition, most hits filed as inhibitors; actives 0.23% (n = 270,000); AID 1768; active means well fitted inhibition curve with a large enough effect in the polarisation, with a control signal flat, not every such curve was filed as active; inconclusive means small, poorly fitted or top-dose-only effect, or effect the other way, or a change in a side signal; inactive means no such curve, though single readings can be large or run the other way; the % refers to the polarisation; further: potency means the concentration at half of the fitted maximal effect; % of control where 0% means no effect
Active calls of the source: *; ? = inconclusive; · = no result shown; [ ] = dose if it differs, or a comment.

SMILES | Menin MLL FP FL | TRPV1 agonist | MLL CXXC-DNA inh | TRPV1 potentiator | Menin-MLL TR inh
Cc1ccc(S(=O)(=O)/N=C2\C=C(Nc3cccc(C(=O)O)c3)C(=O)c3ccccc32)cc1 | -13 | -2 | ? | 9 | ?
COc1ccc(-c2nc3ccc(C)cn3c2NCc2ccc3c(c2)OCO3)cc1 | -2 | 81* | 4% | 5 | 3%
Cn1nc(CC(=O)Nc2ccc3c(c2)OCCO3)c2ccccc2c1=O | 1 | 4 | 8% | 81* | 7%
O=C(Nc1ccc(Cl)cc1)c1csc(-c2ccccc2)n1 | -2 | 81* | -1% | -25 | 20%
N#Cc1cccc(-c2nc3cnc(Nc4ccccc4)nc3n(C[C@H]3CCCO3)c2=O)c1 | ? | · | · | · | 28µM*
CC(C)CCC1(CCNC(=O)c2cccs2)CCOC(C)(C)C1 (configuration not stated) | 3 | 83* | 1% | 15 | ·
Cc1ccc(/C=C2/CNC/C(=C\c3ccc(C)cc3)C2=O)cc1 | -2 | · | · | · | ?
CC(C)(C)c1ccc(C(=O)NC(=S)N2CCCCCC2)cc1 | · | ? | -4% | -9 | ·
OC[C@@H]1O[C@H](O)[C@H](O)[C@@H](O)[C@@H]1O | 1 | · | · | · | -8%
O=C(C1=C[C@@H](c2ccccc2)C[C@@H](OCc2ccc(CO)cc2)O1)N1CCCCCCC1 | 6 | 88* | ? | -27 | 0%
COc1ccc(C2=Nn3c(nnc3-c3ccc(OC)c(OC)c3)SC2)c(OC)c1 | -5 | · | · | · | -11%
C=CC#CC[N+]1(CC#Cc2ccccc2)CCOCC1 | -20 | -2 | 51% | -8 | 25µM*
Cc1ccc(S(=O)(=O)N2CCOCC2)cc1C(=O)Nc1ccc2c(c1)CCC2 | 0 | 83* | 5% | -25 | 19%
COc1ccc2c(n1)Sc1nc3ccccc3nc1N2 | ? | 110* | ? | 11 | ?
CCN(CC)c1ccc(N=C2C(=O)Nc3ccccc32)cc1 | 0 | 1 | -2% | -1 | 22µM*
CC(O)(c1ccc(Cl)cc1)c1ccc(Cl)cc1 | ? | · | · | · | 23%
COC(=O)c1ccc(CNC(=O)COC(=O)CCC2CCCC2)cc1 | -2 | 84* | 14% | -27 | -8%
CN(C)C1CCc2[nH]c3ccc(NC(=O)c4ccc(F)cc4)cc3c2C1 (configuration not stated) | 5 | · | · | · | 9%
Cc1nn(C)c(C)c1N1C(=O)c2cccc3c(N)ccc(c23)C1=O | ? | 93* | ? | -16 | -7%
O=C(Nc1ccc(Cl)cc1)Nc1cccc2nsnc12 | 9 | 87* | ? | -10 | ?
CCOC(=O)C1=C(C)NC(C)=C(C(=O)OCC)C1c1ccccc1C=CC(=O)OC(C)(C)C | -2 | · | 3% | · | 17%
CC1CCN(C(=O)Cn2c(=O)n(Cc3ccc4c(c3)OCO4)c(=O)c3ccccc32)CC1 | -2 | 9 | 3% | 7 | -18%
CCOC(=O)[C@H]1[C@H]2COc3ccc(Cl)cc3[C@@H]2N2C(=O)c3ccc(F)cc3NC(=O)[C@@]12C | · | 83* | · | 30 | ·
CSCC[C@H](NC(=O)[C@@H](NC(=O)[C@H](CCC(=O)O)NC(=O)[C@H](CCSC)NC(=O)[C@H](CC(N)=O)NC(=O)[C@H](CCC(=O)O)NC(=O)[C@H](CC(N)=O)NC(=O)[C@H](CO)NC(=O)[C@H](C)N)[C@@H](C)O)C(=O)O | -2 | · | · | · | 14%
O=c1c(-c2ccccc2)nc2cnc(Nc3ccccc3)nc2n1C[C@H]1CCCO1 | ? | · | · | · | 37%
SMILES | Menin MLL FP FL | TRPV1 agonist | MLL CXXC-DNA inh | TRPV1 potentiator | Menin-MLL TR inh
O=C(Nc1ccc(Cl)cn1)C1C(c2ccccc2)C1(Cl)Cl (configuration not stated) | 2 | ? | -9% | -7 | ?
COC(=O)C1=C(C(=O)OC)[C@@H]2N(Cc3ccccc3)c3ccccc3[C@@]23C[C@@H](C(=O)OC)N(C(=O)c2ccco2)C3=N1 | 2[11.7 µM] | · | · | · | 12%[11.7 µM]
Cc1ccccc1NC(=O)CCC(=O)OCC(=O)c1ccc(-c2ccccc2)cc1 | -1 | -3 | -16% | 6 | 35µM*
O=C(Oc1ccc(OC(=O)c2ccco2)c(S(=O)(=O)c2ccc(Br)cc2)c1)c1ccco1 | -1 | -11 | 118% | 14 | 10µM*
Cc1ccc2nc(NC(=O)c3ccc4c(c3)OCO4)sc2c1 | -1 | 82* | 16% | 3 | -26%
c1ccc2c(c1)SCc1c-2[nH]c2ccccc12 | -11 | · | · | · | ?
CCC1CCCCC1 | -13 | · | · | · | 1%
CC(=O)c1ccc(-c2c(C3C4C=CCCC4(C)C(=O)N3Cc3ccccc3)ccc3ccccc23)cc1 (configuration not stated) | 1 | · | · | · | ?
O=C(NCc1ccc(Cl)cc1)c1cc(-c2cccs2)on1 | 5 | 7 | 6% | -10 | 28µM*
O=C(CCC(=O)OCC(=O)c1ccc(-c2ccccc2)cc1)Nc1cccc(Cl)c1 | -1 | 1 | 19% | 5 | 25µM*
Cc1c(C)c2c(OCC(=O)NCc3ccncc3)cc3c(c2oc1=O)CCC(C)(C)O3 | -3 | 80* | -2% | -19 | 10%
Cn1cnnc1SCC(=O)Nc1nc(-c2ccccc2)cs1 | -1 | 89* | 3% | -3 | 27%
CC(C)c1ccc(NC2CCCN(C(=O)c3ccco3)C2)cc1 (configuration not stated) | · | 97* | -1% | -18 | ·
CCOC(=O)[C@H]1[C@H]2COc3ccc(OC)cc3[C@@H]2N2C(=O)c3cc(OC)c(OC)cc3NC(=O)[C@@]12C | · | -1 | · | 7 | ·
O=C1NC(=S)N/C1=C/c1cccc2ccccc12 | 10 | 2 | 6% | ? | ?
Cc1nc2ccccc2c(=O)n1NC(=O)C1CCC(C(C)(C)C)CC1 (configuration not stated) | -4 | 82* | 0% | 3 | 0%
CCCCC(=O)Nc1nc2c(s1)COc1ccccc1-2 | 1 | 121* | · | 25 | 29%
Cc1nn(-c2ccccc2)nc1C(=O)Nc1ccc2[nH]ncc2c1 | 3 | 91* | -10% | -24 | ?
O=C(NCc1ccncc1)c1ccc(Oc2ccccc2)cc1 | 1 | 91* | 7% | -21 | -12%
O=C(Nc1ccccc1)c1ccc(NC2CCCCC2)c(S(=O)(=O)N2CCOCC2)c1 | 0 | 86* | 9% | 15 | -6%
